# Experimental data reported in ChEMBL document CHEMBL3433997, “St. Jude Leishmania screening dataset” (2016).
# Legend:
# Format in all cases: functional
# [1] = biological target: Solute carrier family 2, facilitated glucose transporter member 1 (Homo sapiens) (UniProt P11166); test: ST_JUDE_LEISH: Cytotoxicity at 2uM final concentration against transgenic Leishmania Mexicana promastigotes LmGLUT1 that are glucose transport deficient and complemented with the human glucose transporter GLUT1. Activity is measured by DNA content using SYBR green in vitro
# [2] = biological target: Hexose transporter 1 (Plasmodium falciparum) (UniProt O97467); test: ST_JUDE_LEISH: Cytotoxicity at 2uM final concentration against transgenic Leishmania Mexicana promastigotes LmPfHT that are glucose transport deficient and complemented with the Plasmodium falciparum hexose transporter. Activity is measured by DNA content using SYBR green in vitro
# [3] = biological target: Glucose transporter (Leishmania mexicana) (UniProt O61059); test: ST_JUDE_LEISH: Cytotoxicity at 2uM final concentration against transgenic Leishmania Mexicana promastigotes LmGT2 that are glucose transport deficient and complemented with the L. Mexicana glucose transporter 2. Activity is measured by DNA content using SYBR green in vitro
# Chain of Solute carrier family 2, facilitated glucose transporter member 1 (Homo sapiens) (P11166 whole entry): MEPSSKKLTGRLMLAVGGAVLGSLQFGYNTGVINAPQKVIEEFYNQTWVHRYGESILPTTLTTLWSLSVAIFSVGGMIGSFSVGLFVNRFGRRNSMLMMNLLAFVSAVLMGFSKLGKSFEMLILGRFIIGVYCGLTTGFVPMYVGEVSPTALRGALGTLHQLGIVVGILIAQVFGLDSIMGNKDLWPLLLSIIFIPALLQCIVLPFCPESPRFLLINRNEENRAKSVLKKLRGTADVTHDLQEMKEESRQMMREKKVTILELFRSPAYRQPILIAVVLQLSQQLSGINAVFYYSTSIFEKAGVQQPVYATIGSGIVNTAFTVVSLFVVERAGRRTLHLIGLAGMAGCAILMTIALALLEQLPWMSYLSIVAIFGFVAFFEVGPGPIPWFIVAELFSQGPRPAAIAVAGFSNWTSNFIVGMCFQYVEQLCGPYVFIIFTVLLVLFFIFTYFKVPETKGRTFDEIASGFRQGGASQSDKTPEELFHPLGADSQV
smiles,measurement,setting,value
COc1ccc2ncc(F)c(CCN3CC4CCCC4(CNCc4ccc5c(n4)NC(=O)CS5)C3)c2n1 (stereo not drawn),inhibition,[1],1.18%
same,inhibition,[2],1.32%
same,inhibition,[3],0.3%
O=C(Nc1ccc(Cl)cc1)Nc1ccc(OCC(O)CN2CCCCC2)cc1 (stereo not drawn),inhibition,[1],7.33%
same,inhibition,[2],8.27%
same,inhibition,[3],7.64%
Fc1ccc2[nH]c(-c3ccc(-c4ccc(CNCC5CCCO5)cc4)s3)nc2c1 (stereo not drawn),inhibition,[1],11.9%
same,inhibition,[2],9.33%
same,inhibition,[3],11%
COc1ccc(-c2ccc(CNCc3ccc(F)cc3)cc2)cc1S(=O)(=O)NCCN1CCCC1,inhibition,[1],0.67%
same,inhibition,[2],1.06%
same,inhibition,[3],3.23%
Cc1cccc(-n2c(=O)c3c4c(sc3n3c(SCCC(C)C)nnc23)CCCC4)c1,inhibition,[1],0.75%
same,inhibition,[2],1.59%
same,inhibition,[3],-0.43%
O=C(C=Cc1ccc(Cl)c(Cl)c1)NCCCCCN1CCC(CCNC(=O)C(c2ccccc2)c2ccccc2)CC1,inhibition,[1],3.47%
same,inhibition,[2],1.79%
same,inhibition,[3],0.8%
COc1ccc2nccc([C@@H](O)CN3CCC(NC(=O)/C=C/c4cc(F)cc(NC(C)=O)c4)CC3)c2c1,inhibition,[1],5.61%
same,inhibition,[2],2.3%
same,inhibition,[3],-3.44%
CC1(C)NC(N)=NC(=N)N1OCc1cc(Cl)cc2c1OCOC2,inhibition,[1],2.73%
same,inhibition,[2],-0.07%
same,inhibition,[3],0.71%
NC(=O)C1CCN(Cc2ccc(-c3ccc(-c4nc5cc(F)ccc5[nH]4)cc3)cc2)CC1,inhibition,[1],12.7%
same,inhibition,[2],12.7%
same,inhibition,[3],10.8%
COc1ccc2[nH]c(C)cc(=NN=Cc3ccccc3)c2c1,inhibition,[1],-2.87%
same,inhibition,[2],0.32%
same,inhibition,[3],-0.26%
CCCCCCNc1cc(C)nc(NC(=N)Nc2cccc(C(F)(F)F)c2)n1,inhibition,[1],1.36%
same,inhibition,[2],3.48%
same,inhibition,[3],4.89%
Cc1cccc2nc(-c3ccc(-c4cccc(CN5CCC(CCN6CCCCC6)CC5)c4)s3)[nH]c12,inhibition,[1],-0.21%
same,inhibition,[2],0.87%
same,inhibition,[3],-3.24%
O=C(/C=C/c1ccc(Cl)c(Cl)c1)NC1CCC(CN2CCC(c3cc4ccccc4[nH]3)CC2)CC1 (stereo not drawn),inhibition,[1],0.13%
same,inhibition,[2],2.67%
same,inhibition,[3],1.06%
COc1ccc2nccc(N3CCC(CCNCc4ccc5c(n4)NC(=O)CO5)CC3)c2c1,inhibition,[1],1.72%
same,inhibition,[2],5.22%
same,inhibition,[3],-0.63%
COc1cc(NC2CCCC(NCc3cn(S(=O)(=O)c4ccccc4)c4ccccc34)C2)nc2ccccc12 (stereo not drawn),inhibition,[1],1.09%
same,inhibition,[2],2.28%
same,inhibition,[3],2.67%
Cc1cccc2nc(-c3ccc(-c4cccc(CN5CCN(CCO)CC5)c4)cc3)[nH]c12,inhibition,[1],7.34%
same,inhibition,[2],4.65%
same,inhibition,[3],4.22%
CCC(=O)NC(c1ccco1)c1cc(Cl)c2cccnc2c1O (stereo not drawn),inhibition,[1],12.9%
same,inhibition,[2],12.3%
same,inhibition,[3],10.7%
OC(CNCc1ccccc1Oc1ccccc1)c1cccc(C(F)(F)F)c1 (stereo not drawn),inhibition,[1],3.95%
same,inhibition,[2],2.2%
same,inhibition,[3],0.07%
CCN(CC)CCNC(=O)c1ccc(Nc2ncc([N+](=O)[O-])c(Nc3ccccc3OC)n2)cc1,inhibition,[1],4.77%
same,inhibition,[2],4.91%
same,inhibition,[3],3.73%
Cc1ccnc2nc(C(=O)Nc3cc(Cl)ccc3N3CCOCC3)nn12,inhibition,[1],5.13%
same,inhibition,[2],5.74%
same,inhibition,[3],5.36%
CC(CN(C)C)C(=O)Nc1ccc(-c2ccc(-c3nc4ccccc4[nH]3)s2)cc1 (stereo not drawn),inhibition,[1],2.59%
same,inhibition,[2],3.52%
same,inhibition,[3],6.24%
COc1cc(F)c2ncc(F)c([C@@H](O)CN3CCC(NCc4cc5c(cn4)OCCO5)CC3)c2c1,inhibition,[1],1.43%
same,inhibition,[2],2.18%
same,inhibition,[3],2.06%
CC(C)c1cn2c3c(cc(C(=O)N[C@@H](Cc4ccccc4)[C@H](O)CNC4CCCCC4)cc13)N(C)S(=O)(=O)CC2,inhibition,[1],-1.18%
same,inhibition,[2],-0.34%
same,inhibition,[3],-2.44%
O=C(Nc1cccc(Cl)c1N1CCOCC1)C(Cl)(Cl)Cl,inhibition,[1],1.32%
same,inhibition,[2],0.42%
same,inhibition,[3],1.03%
CCN(CC)c1ccc(C(=O)Cn2ccc(=N)cc2)cc1,inhibition,[1],1.35%
same,inhibition,[2],-0.06%
same,inhibition,[3],0.82%
COc1ccc(CNCc2cccc(-c3ccc(-c4nc5ccccc5[nH]4)cc3)c2)cc1,inhibition,[1],3.35%
same,inhibition,[2],1.89%
same,inhibition,[3],3.52%
Cc1cccc2nc(-c3ccc(-c4cccc(CNCCNC(=O)c5ccnn5C)c4)s3)[nH]c12,inhibition,[1],3.8%
same,inhibition,[2],4.31%
same,inhibition,[3],3.87%
CCN(CC)CCOc1ccc(C(O)(C#CC(O)(c2ccc(OCCN(CC)CC)cc2)c2ccc([N+](=O)[O-])cc2)c2ccc([N+](=O)[O-])cc2)cc1 (stereo not drawn),inhibition,[1],61%
same,inhibition,[2],32.7%
same,inhibition,[3],4.31%
O=C(NCCCCN1CCN(c2cccc3c2OCCO3)CC1)c1ccc(NC(=O)c2cc(Cl)cc(Cl)c2)cc1,inhibition,[1],2.62%
same,inhibition,[2],2.75%
same,inhibition,[3],3.56%
O=C(Nc1cccc(C(F)(F)F)c1)Nc1ccc(F)c([N+](=O)[O-])c1,inhibition,[1],2.84%
same,inhibition,[2],3.09%
same,inhibition,[3],-0.74%
COc1cccc(OC)c1CN1CCC(N(C)CCCCCCCCCN2CCC(OC(=O)Nc3ccccc3-c3ccccc3)CC2)CC1,inhibition,[1],113%
same,inhibition,[2],108%
same,inhibition,[3],111%
c1csc(-c2nc(N3CCCC3)ncc2-c2ccsc2)n1,inhibition,[1],0.85%
same,inhibition,[2],-0.18%
same,inhibition,[3],1.26%
COc1cccc(-c2ccc(C(=O)NC3CCN(Cc4ccc(N(C)C)cc4)CC3)s2)c1,inhibition,[1],2.66%
same,inhibition,[2],1.14%
same,inhibition,[3],-0.07%
O=C(NCCN1CCCCC1)c1cccc(Nc2nccc(Nc3ccc(Oc4ccccc4)cc3)n2)c1,inhibition,[1],-0.01%
same,inhibition,[2],-0.85%
same,inhibition,[3],-0.27%
Cc1noc(C)c1-c1cccc(CNCc2cccc(-c3cccc(-c4nc5cc(F)ccc5[nH]4)c3)c2)c1,inhibition,[1],-2.23%
same,inhibition,[2],5%
same,inhibition,[3],0.55%
COc1ccc(-c2ccc(NC(=O)c3cccc(Cl)c3)cc2)cc1CN1CCC(O)CC1,inhibition,[1],14.6%
same,inhibition,[2],15.5%
same,inhibition,[3],12.4%
O=C(CCc1cccnc1)Nc1ccc(-c2cccc(-c3nc4cc(F)ccc4[nH]3)c2)cc1,inhibition,[1],10.7%
same,inhibition,[2],9.99%
same,inhibition,[3],8.65%
CC(=O)Nc1ccc(CN2CCC(NC(=O)c3ccc(-c4cccc(C(F)(F)F)c4)s3)CC2)cc1,inhibition,[1],0.69%
same,inhibition,[2],0.42%
same,inhibition,[3],-4.9%
COc1ccc(N2CCN(CCCCNC(=O)c3ccc(NC(=O)c4ccc(OC(F)(F)F)cc4)cc3)CC2)c(OC)c1,inhibition,[1],5.81%
same,inhibition,[2],5.69%
same,inhibition,[3],6.29%
O=C(NC1CCCCN(Cc2ccccc2O)C1)c1ccc(-c2ccccc2)cc1 (stereo not drawn),inhibition,[1],2.73%
same,inhibition,[2],2.62%
same,inhibition,[3],2.4%
O=C(CNC(=O)c1ccc(O)cc1)Nc1ccc(-c2cccc(-c3nc4cc(C(F)(F)F)ccc4[nH]3)c2)cc1,inhibition,[1],8.61%
same,inhibition,[2],8.61%
same,inhibition,[3],8.38%
c1ccc(CCNCc2ccc(-c3ccc(CNC4CCN(Cc5ccccc5)CC4)cc3)nc2)cc1,inhibition,[1],5.76%
same,inhibition,[2],11.9%
same,inhibition,[3],4.15%
CC(C)(C)C(=O)Nc1ccc(C(=O)Nc2cccc(-c3nc4ccccc4[nH]3)c2)cc1,inhibition,[1],1.87%
same,inhibition,[2],0.85%
same,inhibition,[3],-0.79%
N#Cc1cccc(C(=O)NC2CCN(CCCCCNC(=O)/C=C/c3ccc(Cl)c(Cl)c3)CC2)c1,inhibition,[1],5.7%
same,inhibition,[2],5.26%
same,inhibition,[3],7.61%
Brc1ccc(Nc2nc3ccccc3nc2Nc2ccc(Br)cc2)cc1,inhibition,[1],9.39%
same,inhibition,[2],6.78%
same,inhibition,[3],9.68%
COc1ccc(-c2ccc(NC(=O)c3cccc(Cl)c3)cc2)cc1CN(C)CCN(C)C,inhibition,[1],15.6%
same,inhibition,[2],14.4%
same,inhibition,[3],4.62%
COC(=O)c1ccc(OCC(O)CO)cc1O (stereo not drawn),inhibition,[1],0.55%
same,inhibition,[2],2.14%
same,inhibition,[3],-0.04%
CC(O)c1cccc(-c2ccc(Nc3ccnc4cc(-c5nccs5)ccc34)cc2)c1 (stereo not drawn),inhibition,[1],4.55%
same,inhibition,[2],4.09%
same,inhibition,[3],4.15%
O=C(Nc1cccc(CN2CCCN(Cc3ccc(O)cc3)CC2)c1)c1cc(F)cc(F)c1,inhibition,[1],3.19%
same,inhibition,[2],1.64%
same,inhibition,[3],-5.2%
NC(=O)c1cccc(-n2ccc3cc(CNC4Cc5ccccc5C4)ccc32)c1,inhibition,[1],21.9%
same,inhibition,[2],26.2%
same,inhibition,[3],8.72%
O=C(Nc1ccc(-c2cccc(-c3nc4cc(F)ccc4[nH]3)c2)cc1)c1cnn2cccnc12,inhibition,[1],2.14%
same,inhibition,[2],3.22%
same,inhibition,[3],0.84%
O=C(Nc1cccc(F)c1)N(Cc1ccc(-c2cccc(CN3CCNCC3)c2)cc1)C1CCN(Cc2ccccc2)CC1,inhibition,[1],7.44%
same,inhibition,[2],6.99%
same,inhibition,[3],6.85%
Oc1ccc2[nH]c(-c3cccs3)nc2c1CN1CCC(N2CCCC2)CC1,inhibition,[1],3.78%
same,inhibition,[2],6.78%
same,inhibition,[3],5.89%
Cc1ccc(NC(=O)c2cccc(N3CCN(c4ccncc4)CC3)c2)cc1F,inhibition,[1],10.8%
same,inhibition,[2],9.25%
same,inhibition,[3],15.6%
COc1ccc(CNCc2ccc(-c3cccc(-c4nc5cc(F)ccc5[nH]4)c3)cc2)cc1,inhibition,[1],1.04%
same,inhibition,[2],4.45%
same,inhibition,[3],-2.49%
CCCNCc1ccc(-c2ccc(CN(CCOC)C(=O)COc3ccccc3Cl)cc2)nc1,inhibition,[1],-0.3%
same,inhibition,[2],1.54%
same,inhibition,[3],-1.95%
CCCCCN1C(=O)C(c2ccccc2)(c2ccccc2)N=C1N,inhibition,[1],4.32%
same,inhibition,[2],2.96%
same,inhibition,[3],4.92%
Cc1cnc(C(=O)Nc2cccc(-c3cccc(-c4nc5cc(F)ccc5[nH]4)c3)c2)cn1,inhibition,[1],8.32%
same,inhibition,[2],5.55%
same,inhibition,[3],5.18%
Cc1nc(C)c(CC(=O)Nc2cccc(-c3cccc(-c4nc5cccc(C)c5[nH]4)c3)c2)s1,inhibition,[1],-1.73%
same,inhibition,[2],-0.36%
same,inhibition,[3],-0.58%
O=C(c1ccc(Cl)c(Cl)c1)N1CCc2c([nH]c3ccccc23)C1CN1CCCC1 (stereo not drawn),inhibition,[1],4.26%
same,inhibition,[2],5.06%
same,inhibition,[3],3.77%
CCC(=C(CC)c1ccc(O)c(CNC2CCCCC2)c1)c1ccc(O)c(CNC2CCCCC2)c1,inhibition,[1],23.6%
same,inhibition,[2],8.98%
same,inhibition,[3],-1.26%
CNC(=O)Cc1ccc(C(=O)Nc2cccc(-c3cccc(-c4nc5cccc(C)c5[nH]4)c3)c2)cc1,inhibition,[1],-2.05%
same,inhibition,[2],-0.87%
same,inhibition,[3],-1.69%
Nc1nc(N)c2c(ccc3c2ccn3Cc2ccc(OCc3ccccc3)cc2)n1,inhibition,[1],2.4%
same,inhibition,[2],-1.46%
same,inhibition,[3],-0.6%
COc1cc(C(=O)N2COCC(CCCN3CCC(N4CCCC4)CC3)(c3ccc(Cl)c(Cl)c3)C2)cc(OC)c1OC (stereo not drawn),inhibition,[1],3.3%
same,inhibition,[2],3.39%
same,inhibition,[3],3.67%
O=C(Nc1cccc(-c2cccc(-c3nc4ccccc4[nH]3)c2)c1)c1ccoc1,inhibition,[1],7.02%
same,inhibition,[2],5.63%
same,inhibition,[3],3.82%
c1ccc2[nH]c(-c3ccc(-c4ccc(CN5CCCCC5)cc4)cc3)nc2c1,inhibition,[1],18.2%
same,inhibition,[2],12.9%
same,inhibition,[3],10.6%
COc1ccc2nc3cc(Cl)ccc3c(NCCN(C)C)c2c1,inhibition,[1],7.53%
same,inhibition,[2],5.07%
same,inhibition,[3],6.53%
Cc1cc(-c2ccc(CNC3CCN(C)CC3)cc2)ccc1S(=O)(=O)NCc1ccccc1,inhibition,[1],3.29%
same,inhibition,[2],3.32%
same,inhibition,[3],1.14%
COc1cc2nc(N3CCC(CNC(=O)c4cccc5cccnc45)CC3)nc(N)c2cc1OC,inhibition,[1],5.61%
same,inhibition,[2],4.14%
same,inhibition,[3],3.91%
Cc1ccccc1NC(=O)NC1CCN(CCCCCNC(=O)/C=C/c2ccc(Cl)c(Cl)c2)CC1,inhibition,[1],1.77%
same,inhibition,[2],2.24%
same,inhibition,[3],1.9%
CC(C)N1CCC(N(Cc2ccc(-c3ccc(C(F)(F)F)cc3)cc2)C(=O)Cn2c(CCc3cccc(F)c3F)nc(=O)c3cccnc32)CC1,inhibition,[1],2.74%
same,inhibition,[2],1.97%
same,inhibition,[3],0.94%
